We go through 1 sequence from paper PMC7862700, “An all-to-all approach to the identification of sequence-specific readers for epigenetic DNA modifications on cytosine”.

Experiment in all cases: DAPPL (digital affinity profiling via proximity ligation, sequencing); 10 mM Tris-HCl pH 7.5, 50 mM NaCl, 1 mM DTT, 4% glycerol, room temperature, 30 min; GST-TFs on glutathione beads, 16-mer random dsDNA library, 0.1% formaldehyde crosslink after washing; high values mean tight binding
In one experiment the target is T1, FEV (Homo sapiens, UniProt Q99581 1-238).
T1 sequence: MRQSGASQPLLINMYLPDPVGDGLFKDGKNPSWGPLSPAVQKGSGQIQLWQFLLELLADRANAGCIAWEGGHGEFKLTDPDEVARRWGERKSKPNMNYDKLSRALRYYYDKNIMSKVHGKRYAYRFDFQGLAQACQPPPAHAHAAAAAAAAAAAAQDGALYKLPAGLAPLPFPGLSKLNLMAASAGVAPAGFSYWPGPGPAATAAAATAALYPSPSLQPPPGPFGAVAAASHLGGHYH
Particulars: protein: recombinant; tags: N-terminal GST; dsDNA, one strand shown. In a few lines:
(§1)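 Pools were built from human transcription factors expressed in yeast as GST fusions, captured on glutathione beads and DNA-barcoded, along with a tag-only sample. Incubation with 200 nmole of a 16-mer random double-stranded DNA library lasted 30 min at room temperature in Tris/NaCl/DTT/glycerol buffer, and was followed by washing, 0.1% formaldehyde crosslinking, proximity ligation, PCR amplification and Illumina NextSeq500 sequencing. Binding signal is the quotient of each hexamer's read frequency for a factor and its frequency for the tag-only sample.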

The next experiment concerns the target ETV5 (Homo sapiens, UniProt P41161 1-510). The note with it: protein: recombinant; tags: N-terminal GST; dsDNA, one strand shown. In a few lines: as §1
Another experiment addresses HSF1 (Homo sapiens, UniProt Q00613 1-529). Particulars: protein: recombinant; tags: N-terminal GST; chain copies: 3; dsDNA, one strand shown. In a few lines: as §1
In a further experiment the target is T2, SPIC (Homo sapiens, UniProt Q8N5J4 1-248).
T2 sequence: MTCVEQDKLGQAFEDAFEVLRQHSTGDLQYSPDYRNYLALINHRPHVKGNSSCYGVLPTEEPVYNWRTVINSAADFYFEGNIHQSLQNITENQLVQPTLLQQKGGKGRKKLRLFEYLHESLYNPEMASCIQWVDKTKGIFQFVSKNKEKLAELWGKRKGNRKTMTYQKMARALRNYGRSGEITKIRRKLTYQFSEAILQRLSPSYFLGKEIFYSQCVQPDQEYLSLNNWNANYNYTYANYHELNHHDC
The note with it: protein: recombinant; tags: N-terminal GST; dsDNA, one strand shown. In a few lines:
as §1

A further experiment addresses ELF4 (Homo sapiens, UniProt Q99607 1-663). Particulars: protein: recombinant; tags: N-terminal GST; dsDNA, one strand shown. In a few lines: as §1
A further experiment deals with T3, ELK4 (Homo sapiens, UniProt P28324-2 1-405).
T3 sequence: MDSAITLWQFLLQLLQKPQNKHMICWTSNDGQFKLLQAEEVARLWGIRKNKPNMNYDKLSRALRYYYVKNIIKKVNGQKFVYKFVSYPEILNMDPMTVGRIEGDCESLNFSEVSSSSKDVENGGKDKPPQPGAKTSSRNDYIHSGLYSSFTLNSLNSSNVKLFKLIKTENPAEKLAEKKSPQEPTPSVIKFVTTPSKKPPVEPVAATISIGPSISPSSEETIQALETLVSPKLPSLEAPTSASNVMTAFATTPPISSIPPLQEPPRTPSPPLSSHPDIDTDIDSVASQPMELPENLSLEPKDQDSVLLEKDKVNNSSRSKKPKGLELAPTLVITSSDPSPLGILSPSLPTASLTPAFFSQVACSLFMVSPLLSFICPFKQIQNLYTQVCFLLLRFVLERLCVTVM
The note with it: protein: recombinant; tags: N-terminal GST; dsDNA, one strand shown. Summed up: as §1

A further experiment concerns the target T4, ETV2 (Homo sapiens, UniProt O00321 1-342).
T4 sequence: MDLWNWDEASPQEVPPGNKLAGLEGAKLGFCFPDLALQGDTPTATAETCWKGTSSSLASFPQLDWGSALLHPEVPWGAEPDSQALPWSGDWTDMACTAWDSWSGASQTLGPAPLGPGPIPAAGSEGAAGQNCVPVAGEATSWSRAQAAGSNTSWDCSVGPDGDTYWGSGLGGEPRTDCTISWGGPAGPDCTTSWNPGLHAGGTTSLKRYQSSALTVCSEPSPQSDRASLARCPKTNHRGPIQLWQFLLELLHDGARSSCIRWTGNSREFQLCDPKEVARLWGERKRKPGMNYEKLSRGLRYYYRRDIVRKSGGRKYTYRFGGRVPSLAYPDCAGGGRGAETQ
Particulars: protein: recombinant; tags: N-terminal GST; dsDNA, one strand shown. Summed up: as §1

The target in the next experiment is T5, ELF3 (Homo sapiens, UniProt P78545 1-371).
T5 sequence: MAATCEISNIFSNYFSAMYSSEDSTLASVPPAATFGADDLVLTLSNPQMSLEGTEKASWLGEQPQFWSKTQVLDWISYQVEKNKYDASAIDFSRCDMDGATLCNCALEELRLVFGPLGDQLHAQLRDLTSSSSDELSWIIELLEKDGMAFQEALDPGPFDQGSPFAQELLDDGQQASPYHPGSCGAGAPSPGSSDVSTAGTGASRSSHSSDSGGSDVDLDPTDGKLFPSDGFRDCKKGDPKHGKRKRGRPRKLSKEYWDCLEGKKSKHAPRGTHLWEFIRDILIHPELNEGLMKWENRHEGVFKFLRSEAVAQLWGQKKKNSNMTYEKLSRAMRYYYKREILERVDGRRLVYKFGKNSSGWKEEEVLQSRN
The note with it: protein: recombinant; tags: N-terminal GST; dsDNA, one strand shown. In a few lines: as §1

The target in a further experiment is CRX (Homo sapiens, UniProt O43186 1-299). Particulars: protein: recombinant; tags: N-terminal GST; dsDNA, one strand shown. Summed up:
as §1

In the next experiment the target is ETV1 (Homo sapiens, UniProt P50549 1-477). The note with it: protein: recombinant; tags: N-terminal GST; dsDNA, one strand shown. In a few lines:
as §1

The next experiment has as its target T6, ERF (Homo sapiens, UniProt P50548 1-548).
T6 sequence: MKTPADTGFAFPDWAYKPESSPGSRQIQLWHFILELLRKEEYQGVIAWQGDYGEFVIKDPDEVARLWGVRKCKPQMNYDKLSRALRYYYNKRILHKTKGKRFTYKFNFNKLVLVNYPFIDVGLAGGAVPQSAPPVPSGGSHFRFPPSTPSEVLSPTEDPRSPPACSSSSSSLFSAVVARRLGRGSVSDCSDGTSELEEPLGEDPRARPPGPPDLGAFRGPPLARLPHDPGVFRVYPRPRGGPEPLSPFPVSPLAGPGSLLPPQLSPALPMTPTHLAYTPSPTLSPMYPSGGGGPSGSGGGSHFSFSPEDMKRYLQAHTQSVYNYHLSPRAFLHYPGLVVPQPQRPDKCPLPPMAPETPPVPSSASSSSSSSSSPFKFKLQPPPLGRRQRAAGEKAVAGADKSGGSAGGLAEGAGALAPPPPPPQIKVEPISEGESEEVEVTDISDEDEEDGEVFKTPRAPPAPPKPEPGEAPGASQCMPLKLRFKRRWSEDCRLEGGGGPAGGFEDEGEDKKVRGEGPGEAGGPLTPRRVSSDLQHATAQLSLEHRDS
The note with it: protein: recombinant; tags: N-terminal GST; dsDNA, one strand shown. Summed up: as §1

For the next experiment, the target named is T7, ETV3L (Homo sapiens, UniProt Q6ZN32 1-361).
T7 sequence: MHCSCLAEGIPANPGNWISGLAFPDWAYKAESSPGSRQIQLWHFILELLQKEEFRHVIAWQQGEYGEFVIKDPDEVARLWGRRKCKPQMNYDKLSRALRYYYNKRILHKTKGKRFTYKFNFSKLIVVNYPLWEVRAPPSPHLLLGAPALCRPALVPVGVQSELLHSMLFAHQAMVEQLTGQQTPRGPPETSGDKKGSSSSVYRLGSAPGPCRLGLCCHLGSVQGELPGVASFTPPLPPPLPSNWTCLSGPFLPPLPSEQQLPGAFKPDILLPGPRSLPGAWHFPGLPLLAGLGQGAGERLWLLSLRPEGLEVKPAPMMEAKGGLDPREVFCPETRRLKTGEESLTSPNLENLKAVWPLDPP
Particulars: protein: recombinant; tags: N-terminal GST; dsDNA, one strand shown. Summed up: as §1

Another experiment concerns the target T8, ETS2 (Homo sapiens, UniProt P15036 1-469).
T8 sequence: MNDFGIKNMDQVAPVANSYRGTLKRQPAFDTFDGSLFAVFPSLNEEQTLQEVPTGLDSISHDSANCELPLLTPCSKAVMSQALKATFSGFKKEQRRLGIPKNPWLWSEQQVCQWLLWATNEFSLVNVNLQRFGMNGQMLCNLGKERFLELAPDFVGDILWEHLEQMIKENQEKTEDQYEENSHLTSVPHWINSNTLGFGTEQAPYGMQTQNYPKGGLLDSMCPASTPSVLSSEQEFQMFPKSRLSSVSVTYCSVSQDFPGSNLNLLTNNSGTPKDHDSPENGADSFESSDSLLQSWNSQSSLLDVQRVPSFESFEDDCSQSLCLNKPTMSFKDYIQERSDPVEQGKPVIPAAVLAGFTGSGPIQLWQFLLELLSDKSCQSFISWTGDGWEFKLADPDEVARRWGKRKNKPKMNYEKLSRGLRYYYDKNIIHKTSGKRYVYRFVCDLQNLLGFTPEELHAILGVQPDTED
The note with it: protein: recombinant; tags: N-terminal GST; dsDNA, one strand shown. Summed up: as §1

Another experiment deals with T9, SPDEF (Homo sapiens, UniProt O95238 1-335).
T9 sequence: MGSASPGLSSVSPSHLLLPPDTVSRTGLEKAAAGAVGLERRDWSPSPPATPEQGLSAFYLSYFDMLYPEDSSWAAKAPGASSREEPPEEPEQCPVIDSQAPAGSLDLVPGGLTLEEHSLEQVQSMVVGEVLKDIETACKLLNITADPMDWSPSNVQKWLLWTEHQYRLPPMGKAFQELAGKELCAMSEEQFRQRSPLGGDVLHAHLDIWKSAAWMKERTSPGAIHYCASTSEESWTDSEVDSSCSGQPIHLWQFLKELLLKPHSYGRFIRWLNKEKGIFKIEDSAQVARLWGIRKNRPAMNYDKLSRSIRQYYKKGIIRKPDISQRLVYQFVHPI
Particulars: protein: recombinant; tags: N-terminal GST; dsDNA, one strand shown. In a few lines:
as §1

For a further experiment, the target named is T10, ETV7 (Homo sapiens, UniProt Q9Y603 1-341).
T10 sequence: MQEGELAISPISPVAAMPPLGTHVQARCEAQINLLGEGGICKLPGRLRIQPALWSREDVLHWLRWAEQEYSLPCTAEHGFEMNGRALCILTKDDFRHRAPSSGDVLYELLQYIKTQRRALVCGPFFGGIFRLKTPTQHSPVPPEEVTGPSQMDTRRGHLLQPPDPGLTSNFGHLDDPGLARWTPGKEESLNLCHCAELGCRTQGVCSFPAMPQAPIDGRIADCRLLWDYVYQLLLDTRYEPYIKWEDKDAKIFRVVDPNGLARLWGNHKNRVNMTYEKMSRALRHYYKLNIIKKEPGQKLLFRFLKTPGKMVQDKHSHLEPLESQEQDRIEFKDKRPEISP
The note with it: protein: recombinant; tags: N-terminal GST; dsDNA, one strand shown. Summed up: as §1

A further experiment has as its target T11, ELF5 (Homo sapiens, UniProt Q9UKW6-2 1-255).
T11 sequence: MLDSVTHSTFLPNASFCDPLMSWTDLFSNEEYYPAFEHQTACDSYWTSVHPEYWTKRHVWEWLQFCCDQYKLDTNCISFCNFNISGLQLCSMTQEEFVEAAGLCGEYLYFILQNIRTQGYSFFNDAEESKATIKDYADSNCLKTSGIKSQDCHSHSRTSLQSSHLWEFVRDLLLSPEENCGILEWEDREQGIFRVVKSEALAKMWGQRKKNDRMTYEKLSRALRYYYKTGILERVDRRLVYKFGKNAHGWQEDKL
Particulars: protein: recombinant; tags: N-terminal GST; dsDNA, one strand shown. Summed up:
as §1

The target of another experiment is T12, ETV3 (Homo sapiens, UniProt P41162-2 1-143).
T12 sequence: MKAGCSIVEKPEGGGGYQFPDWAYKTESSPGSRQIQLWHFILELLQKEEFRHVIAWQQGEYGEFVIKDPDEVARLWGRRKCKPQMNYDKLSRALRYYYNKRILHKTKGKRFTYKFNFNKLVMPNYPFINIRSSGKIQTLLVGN
The note with it: protein: recombinant; tags: N-terminal GST; dsDNA, one strand shown. Summed up:
as §1

Another experiment concerns the target ETV6 (Homo sapiens, UniProt P41212 1-452). The note with it: protein: recombinant; tags: N-terminal GST; dsDNA, one strand shown. Summed up: as §1

Chain of ETV6 (P41212 whole entry): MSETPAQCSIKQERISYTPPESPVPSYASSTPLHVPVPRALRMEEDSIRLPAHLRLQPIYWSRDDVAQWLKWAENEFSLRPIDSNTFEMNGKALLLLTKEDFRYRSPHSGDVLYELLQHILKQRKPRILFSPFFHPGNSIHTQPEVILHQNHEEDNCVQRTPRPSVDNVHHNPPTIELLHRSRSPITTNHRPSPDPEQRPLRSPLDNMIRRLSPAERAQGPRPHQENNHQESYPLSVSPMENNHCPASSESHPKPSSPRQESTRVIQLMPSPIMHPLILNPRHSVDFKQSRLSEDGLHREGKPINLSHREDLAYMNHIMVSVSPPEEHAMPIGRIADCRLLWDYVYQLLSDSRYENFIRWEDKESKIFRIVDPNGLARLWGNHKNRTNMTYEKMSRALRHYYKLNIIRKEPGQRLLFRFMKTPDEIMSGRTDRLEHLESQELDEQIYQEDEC
Chain of HSF1 (Q00613 whole entry): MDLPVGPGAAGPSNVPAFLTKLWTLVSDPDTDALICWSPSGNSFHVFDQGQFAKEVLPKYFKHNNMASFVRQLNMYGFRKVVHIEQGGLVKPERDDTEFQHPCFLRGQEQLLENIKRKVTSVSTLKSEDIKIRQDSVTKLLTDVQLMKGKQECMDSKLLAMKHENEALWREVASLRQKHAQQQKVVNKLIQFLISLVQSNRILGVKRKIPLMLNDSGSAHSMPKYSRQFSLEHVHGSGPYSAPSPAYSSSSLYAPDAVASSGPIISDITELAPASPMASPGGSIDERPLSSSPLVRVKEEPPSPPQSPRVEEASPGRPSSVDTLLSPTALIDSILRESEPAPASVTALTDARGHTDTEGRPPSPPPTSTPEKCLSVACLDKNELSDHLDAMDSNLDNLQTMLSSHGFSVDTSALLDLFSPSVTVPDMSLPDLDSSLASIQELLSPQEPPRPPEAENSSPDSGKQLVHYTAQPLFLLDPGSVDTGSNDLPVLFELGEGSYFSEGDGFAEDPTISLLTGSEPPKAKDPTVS
Chain of ETV1 (P50549 whole entry): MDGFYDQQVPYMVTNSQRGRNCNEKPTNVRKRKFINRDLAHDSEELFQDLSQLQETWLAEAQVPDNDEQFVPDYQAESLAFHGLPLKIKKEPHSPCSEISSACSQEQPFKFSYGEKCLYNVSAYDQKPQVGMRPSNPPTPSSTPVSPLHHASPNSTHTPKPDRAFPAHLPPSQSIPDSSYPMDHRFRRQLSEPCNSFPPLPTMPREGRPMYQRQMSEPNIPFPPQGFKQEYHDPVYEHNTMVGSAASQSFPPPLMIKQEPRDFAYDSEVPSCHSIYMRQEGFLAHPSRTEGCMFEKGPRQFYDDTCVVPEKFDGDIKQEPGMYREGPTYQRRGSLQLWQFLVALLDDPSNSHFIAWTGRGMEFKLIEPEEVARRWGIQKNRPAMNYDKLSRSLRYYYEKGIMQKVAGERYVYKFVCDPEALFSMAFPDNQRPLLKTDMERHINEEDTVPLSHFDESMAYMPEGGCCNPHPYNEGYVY
Chain of ETV5 (P41161 whole entry): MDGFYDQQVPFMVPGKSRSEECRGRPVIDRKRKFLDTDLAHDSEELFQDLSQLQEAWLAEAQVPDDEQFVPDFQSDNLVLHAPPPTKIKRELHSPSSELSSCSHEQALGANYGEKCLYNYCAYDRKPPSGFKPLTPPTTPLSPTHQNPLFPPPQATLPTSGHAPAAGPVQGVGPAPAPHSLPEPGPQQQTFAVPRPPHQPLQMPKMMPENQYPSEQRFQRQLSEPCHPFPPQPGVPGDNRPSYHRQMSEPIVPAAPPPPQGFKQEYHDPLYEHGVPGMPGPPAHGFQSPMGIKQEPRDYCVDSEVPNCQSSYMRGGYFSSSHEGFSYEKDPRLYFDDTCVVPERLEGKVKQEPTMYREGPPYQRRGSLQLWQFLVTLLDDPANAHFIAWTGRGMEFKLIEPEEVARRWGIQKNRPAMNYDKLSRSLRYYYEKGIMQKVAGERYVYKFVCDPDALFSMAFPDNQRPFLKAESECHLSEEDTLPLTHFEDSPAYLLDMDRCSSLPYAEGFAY
Chain of ELF4 (Q99607 whole entry): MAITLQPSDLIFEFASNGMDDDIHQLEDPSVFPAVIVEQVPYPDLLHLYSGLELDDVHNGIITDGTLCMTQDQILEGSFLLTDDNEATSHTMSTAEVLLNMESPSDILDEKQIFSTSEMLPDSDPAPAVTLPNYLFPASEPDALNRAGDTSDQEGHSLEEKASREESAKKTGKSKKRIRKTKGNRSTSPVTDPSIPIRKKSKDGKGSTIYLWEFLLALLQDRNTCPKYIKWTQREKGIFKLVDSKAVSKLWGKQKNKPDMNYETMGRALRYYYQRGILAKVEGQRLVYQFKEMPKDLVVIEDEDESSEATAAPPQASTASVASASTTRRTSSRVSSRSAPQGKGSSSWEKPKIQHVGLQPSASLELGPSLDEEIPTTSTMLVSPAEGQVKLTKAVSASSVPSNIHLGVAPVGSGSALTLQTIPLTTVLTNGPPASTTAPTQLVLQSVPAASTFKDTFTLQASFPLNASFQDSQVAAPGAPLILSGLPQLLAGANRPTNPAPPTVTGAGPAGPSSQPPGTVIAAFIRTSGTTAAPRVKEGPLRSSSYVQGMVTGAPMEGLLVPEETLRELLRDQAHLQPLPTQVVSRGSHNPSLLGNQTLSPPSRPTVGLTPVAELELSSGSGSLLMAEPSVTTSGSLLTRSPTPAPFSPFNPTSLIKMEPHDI
Chain of CRX (O43186 whole entry): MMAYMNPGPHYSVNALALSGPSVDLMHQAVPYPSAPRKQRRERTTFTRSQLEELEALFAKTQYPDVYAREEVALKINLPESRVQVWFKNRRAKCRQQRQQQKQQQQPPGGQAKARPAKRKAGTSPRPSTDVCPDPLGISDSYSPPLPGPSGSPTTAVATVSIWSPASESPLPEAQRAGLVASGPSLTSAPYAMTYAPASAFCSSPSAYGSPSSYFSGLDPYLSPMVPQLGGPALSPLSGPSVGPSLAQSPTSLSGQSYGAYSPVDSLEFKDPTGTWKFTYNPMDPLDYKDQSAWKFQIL

For TTCACG, the binding signal with FEV was 1.28 fold enrichment (6-mer frequency, TF over GST control); with ETV5, 1.34 fold enrichment (6-mer frequency, TF over GST control); with HSF1, 1.51 fold enrichment (6-mer frequency, TF over GST control); with SPIC it was 1.45 fold enrichment (6-mer frequency, TF over GST control); with ELF4, 1.46 fold enrichment (6-mer frequency, TF over GST control); with ELK4 it was 1.55 fold enrichment (6-mer frequency, TF over GST control). In addition, the binding signal in the experiment with ETV2 is 1.34 fold enrichment (6-mer frequency, TF over GST control); with ELF3, 1.41 fold enrichment (6-mer frequency, TF over GST control); in the experiment with CRX it was 1.26 fold enrichment (6-mer frequency, TF over GST control); with ETV1, 1.32 fold enrichment (6-mer frequency, TF over GST control); with ERF it was 1.44 fold enrichment (6-mer frequency, TF over GST control); in the experiment with ETV3L, 1.32 fold enrichment (6-mer frequency, TF over GST control). Further, the binding signal with ETS2 is 1.34 fold enrichment (6-mer frequency, TF over GST control); with SPDEF, 1.34 fold enrichment (6-mer frequency, TF over GST control); with ETV7, 1.43 fold enrichment (6-mer frequency, TF over GST control); with ELF5, 1.38 fold enrichment (6-mer frequency, TF over GST control); in the experiment with ETV3, 1.35 fold enrichment (6-mer frequency, TF over GST control); with ETV6 it was 1.43 fold enrichment (6-mer frequency, TF over GST control).
